# Bioassay records as filed in PubChem.
# The list is not random: actives were taken first. Their share in the collection is about 1.3%.
# RAD52 inh – RAD52 (human) annealing inhibition; inhibition, % at 18.7 µM; hit rate 0.46% among 360,000; recombinant RAD52 DNA annealing, FRET fluorescence; P43351;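 active = every replicate showing at least 50% inhibition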
# RAD54 branch – inhibitors of human RAD54 branch migration; Q92698; RAD54 Holliday junction branch migration, FAM/BHQ fluorescence; inhibition, % at 10.4 µM; hit rate 0.14% among 360,000; AID 602329;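 active = mean normalized replicate activity at least 40 and at least half of replicates scoring 40 or more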;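 also: inhibitors cause a drop in the FAM fluorescence signal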
# Target sequence (Q92698 whole entry, looked up): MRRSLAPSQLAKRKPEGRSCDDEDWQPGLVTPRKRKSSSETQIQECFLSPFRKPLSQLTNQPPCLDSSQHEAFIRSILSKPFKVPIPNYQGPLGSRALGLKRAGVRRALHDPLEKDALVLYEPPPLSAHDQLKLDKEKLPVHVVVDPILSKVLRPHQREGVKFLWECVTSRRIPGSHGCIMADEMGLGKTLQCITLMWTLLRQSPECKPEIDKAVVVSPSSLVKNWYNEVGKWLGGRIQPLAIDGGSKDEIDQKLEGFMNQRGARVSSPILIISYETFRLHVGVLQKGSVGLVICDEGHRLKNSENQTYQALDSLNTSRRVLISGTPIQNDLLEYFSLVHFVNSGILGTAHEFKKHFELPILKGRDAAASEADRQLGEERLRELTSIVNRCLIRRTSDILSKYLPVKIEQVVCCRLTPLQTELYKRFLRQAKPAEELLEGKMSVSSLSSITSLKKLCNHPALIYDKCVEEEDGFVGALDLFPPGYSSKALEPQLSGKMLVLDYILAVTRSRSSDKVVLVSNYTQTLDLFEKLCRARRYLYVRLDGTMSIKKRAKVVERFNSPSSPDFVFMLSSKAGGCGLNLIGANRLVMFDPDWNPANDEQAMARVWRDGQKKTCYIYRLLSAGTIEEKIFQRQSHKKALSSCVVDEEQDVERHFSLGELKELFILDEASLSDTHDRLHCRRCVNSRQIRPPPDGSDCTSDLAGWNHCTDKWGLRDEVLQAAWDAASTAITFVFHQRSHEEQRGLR
# PREPL inh – inhibits the human prolyl oligopeptidase-like enzyme | recombinant PREPL, fluorescence polarization activity-based probe | inhibition, % at 5.96 µM | hit rate 0.68% among 320,000 | AID 2751
# UBC13 polyUb – blocks human UBC13 polyubiquitin chain formation. inhibition, % at 20 µM. P61088. TR-FRET. AID 485273. hit rate 0.47% among 330,000; in the data active = inhibition above about 45%, passing the limit was not always enough
# FID counter – displaces DNA intercalator in HCV helicase counter-screen | DNA fluorescent intercalator displacement, fluorescence | inhibition, % at 7.9 µM | hit rate 0.17% among 290,000 | AID 1845; in the data active = inhibition above about 37%;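 also: higher means more ethidium bromide displaced from hairpin DNA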
# MIN6 prolif – induces beta-cell replication in MIN6 cells. MIN6 cells proliferation, ATPlite luminescence, 48 h; cells starved in 0.2% serum; 100% = growth in 10% serum. proliferation, % at 10 µM. hit rate 0.29% among 330,000;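 active = compounds whose signal lies at least 3.5 SD above the mean of all wells on their plate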
# PREPL inh cf – human PREPL inhibition, confirmation | shares compounds with PREPL inh | recombinant PREPL, fluorescence polarization activity probe | inhibition, % at 5.96 µM | hit rate 67% among 2,000 | AID 2803
# Hits are given with their value; n = inactive; x = not tested or not shown. Rule as the data show it, unless noted: active = inhibition above about 43%; inactive = the rest.
SMILES,RAD52 inh,RAD54 branch,PREPL inh,UBC13 polyUb,FID counter,MIN6 prolif,PREPL inh cf
C/C(=N\NC(=O)c1cccc(N/N=C(\C)c2ccncc2)c1)c1ccncc1,x,x,51.9,n,n,n,n
CN1c2ccsc2/C(=N/Nc2ccc(F)cc2)CS1(=O)=O,n,n,57,n,n,n,n
Fc1cccc(NCCc2c[nH]c3ccccc23)n1,n,n,n,n,n,n,x
CCC(=O)Nc1ccc2c(c1)OC[C@H](C)N(Cc1ccccn1)C[C@@H](C)[C@H](OC)CN(C)C2=O,n,n,x,x,x,x,x
COc1ccc2c3c([nH]c2c1)[C@@H](CO)N(C(=O)CC1CC1)CC31CN(Cc2ccncc2)C1,n,x,x,x,x,x,x
CCN(CC)CCCOC(=O)c1ccc(OC)cc1O,n,x,n,n,n,n,x
COc1cc(NC(=O)CN2C(=O)NC(C)(c3ccc4ccccc4c3)C2=O)c(C)cc1[N+](=O)[O-] (stereo not given),n,n,58,n,n,n,n
C[C@@H](NC(=O)[C@@H]1[C@@H](CO)[C@@H]2Cn3c(ccc(-c4ccncc4)c3=O)[C@H]1N2C)c1ccccc1,n,n,x,x,x,x,x
O=C(Nc1ccc(Cl)cc1)Nc1ccc2c(c1)N1CCN=C1S2,x,n,58,n,n,n,n
O=[N+]([O-])c1cccc(/C=C/c2nc[nH]c2[N+](=O)[O-])c1,n,n,45.1,n,n,n,n
C/C(=N\Nc1nc2ccccc2[nH]1)c1ccccn1,n,n,n,n,n,n,x
C(=N\n1cnnc1)/c1ccc(OCc2cccc3ccccc23)cc1,x,n,50,n,n,n,n
COc1ccccc1Nc1nc(-c2ccccc2)nc2ccccc12,n,x,n,n,n,n,x
Cc1ccc(Nc2nc(-c3c(C)nc4ncccn34)cs2)cc1,x,n,51,n,n,n,45
Cc1c(NCc2cc(Cl)cc(Cl)c2O)c(=O)n(-c2ccccc2)n1C,x,n,50,n,n,n,58
CN1CCN(C(=O)C2=C[C@@H](c3ccc(C(F)(F)F)cc3)C[C@@H](OCc3ccc(CO)cc3)O2)CC1,n,n,59,n,n,n,59
CO[C@@H](CN(C)C(=O)c1ccccc1F)[C@@H](C)CN([C@H](C)CO)S(=O)(=O)c1ccccc1,n,n,x,x,x,x,x
CCOC(=O)c1ccc2ncc(C(=O)OCC)c(NCCCN3CCOCC3)c2c1,x,n,n,n,n,n,x
COc1cccc(S(=O)(=O)N[C@H]2C=C[C@@H](CC(=O)NCc3ccncc3)O[C@H]2CO)c1,n,n,x,x,x,x,x
COc1cccc(N2CCN(c3ncnc4c3[nH]c3ccccc34)CC2C)c1 (stereo not given),x,x,46,n,n,n,46
O=C1N/C(=C/c2ccc(N3CCOCC3)cc2)C(=O)N1Cc1ccc(F)cc1,x,n,48,n,n,n,75
CCC(=O)N1C[C@@H]2[C@H](c3ccccc31)[C@H](CO)N2Cc1ccccc1F,n,n,x,x,x,x,x
CCCC(=O)N/N=C1\CS(=O)(=O)N(C)c2ccsc21,n,n,n,n,n,n,x
CN1CCN(c2ccc(NC(=O)c3cc4ccccc4o3)cc2)CC1,n,n,n,n,n,n,x
Cc1ccc(S(=O)(=O)N(C)C[C@@H]2OCCCC[C@H](C)Oc3ccc(NC(=O)NC4CCCCC4)cc3C(=O)N([C@H](C)CO)C[C@@H]2C)cc1,n,n,x,x,x,x,x
SMILES,RAD52 inh,RAD54 branch,PREPL inh,UBC13 polyUb,FID counter,MIN6 prolif,PREPL inh cf
O=C(C[C@H]1CC[C@H]2[C@@H](COC[C@H](O)CN2Cc2cc(F)ccc2F)O1)N[C@H]1CCN(Cc2ccccc2)C1,n,n,x,x,x,x,x
COc1ccc2cc1Oc1ccc(cc1)C[C@H]1c3cc(c(OC)cc3CCN1C)Oc1c(OC)c(OC)cc3c1[C@@H](C2)N(C)CC3,n,n,52,n,x,n,48
O=C(Nc1nccs1)[C@H]1[C@H](CO)[C@H]2Cn3c(cccc3=O)[C@H]2N1C(=O)C1CC1,n,n,x,x,x,x,x
CC1CCN(Cc2c(C(=O)N/N=C/c3cc(Br)ccc3O)nnn2-c2nonc2N)CC1,n,n,n,n,n,n,x
COc1ccccc1-c1nnc2sc(-c3ccc(N(C)C)cc3)nn12,n,n,52,n,n,n,48
Cc1ccc(-n2[nH]c(C)c(C=Nc3ccc4[nH]c(=O)[nH]c4c3)c2=O)cc1C,x,n,57,n,n,n,n
COc1cc(C=NNc2ccc(S(=O)(=O)Nc3ccccc3C(=O)O)cc2[N+](=O)[O-])ccc1O,n,n,55.0,n,x,n,n
CN(C)CCCN1c2ccccc2Sc2ccc3ccccc3c21,n,x,x,x,x,x,x
Cc1c(/C=N/Nc2nc3ccccc3[nH]2)c2ccccc2n1C,n,n,45.1,n,n,n,n
c1ccc(CCNc2nc(-c3ccccn3)nc3ccccc23)cc1,n,n,73,n,n,n,77
COc1ccccc1-c1ccc(C2[C@H]3CNC[C@@H]2N3S(=O)(=O)c2ccccc2)cc1 (stereo not given in full),n,x,x,x,x,x,x
C[C@H]1CN([C@@H](C)CO)C(=O)Cc2cc(NC(=O)CCN3CCOCC3)ccc2O[C@@H]1CN(C)Cc1ccc(Oc2ccccc2)cc1,n,n,53,n,x,n,54
CCN1C(=O)/C(=C2/Sc3ccccc3N2CC)S/C1=N\c1ncn[nH]1,n,n,48,n,n,n,n
CNC[C@@H]1Oc2ccc(NC(=O)Nc3cccc4ccccc34)cc2C(=O)N([C@@H](C)CO)C[C@@H]1C,n,n,50,48,x,n,46
COc1ccc(S(=O)(=O)Nc2ccc3c(c2)C(=O)N([C@H](C)CO)C[C@H](C)[C@@H](CN(C)C(=O)Nc2ccc(C(F)(F)F)cc2)O3)cc1,n,n,45,n,x,n,n
CN1CCN(C(=O)C2=C[C@@H](c3ccc4c(c3)OCO4)C[C@@H](OCc3ccc(CO)cc3)O2)CC1,n,n,45,n,n,n,54
O=C(c1ccccc1)c1cccc(C(=O)c2ccccc2)c1,x,n,n,n,x,n,x
Cc1ccc2c(c1)c1c3n2CCCNC3CCC1 (stereo not given),x,n,44.6,n,n,n,43.5
O=C(NCc1ccccc1)[C@@H]1[C@@H](CO)[C@@H]2Cn3c(cccc3=O)[C@H]1N2CC1CCCC1,n,n,x,x,x,x,x
CC(C)NC(=O)N(C)C[C@H]1Oc2ccc(NC(=O)c3ccncc3)cc2CC(=O)N([C@H](C)CO)C[C@H]1C,n,n,x,x,x,x,x
